Shown are actives, neighbours in structure and some others; about 4.5% of the full set was active somewhere.
Rpn11 inh = inhibitors of human proteasome Rpn11 | AID 588493 | human 26S proteasome, Ub4-pepOG fluorescence polarization; 20S core pre-blocked with epoxomicin | inhibition, % at 20 µM | 0.59% of 360,000 active;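 active = inhibition at 20 µM, scaled to each plate's controls, above about 33%, limit read from the data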
TPT1 inhibitor = blocks Candida albicans tRNA 2'-phosphotransferase; recombinant caTPT1, FP RNA substrate dephosphorylation; inhibition, % at 5 µM; 0.81% of 300,000 active;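 active = inhibition above the mean of all tested compounds plus 3 SD, set per screening campaign, cut at about 24% in these data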;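 note: plate controls were DMSO alone for no effect and ferristatin control at 100 nM for full effect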
EBNA-1 inh = blocks EBNA-1 binding to DNA. EBNA-1 DNA binding, fluorescence polarization. inhibition, % at 14.8 µM. 0.34% of 300,000 active. AID 1950; in the data active = inhibition above about 28%
ZTA counter = blocks Epstein-Barr virus ZTA, an EBNA-1 counter-screen; ZTA-DNA binding, fluorescence polarization; P03206; 0.15% of 320,000 active; inhibition, % at 11 µM; in the data active = inhibition above about 33%
dFosB activator = mouse delta FosB homodimer activation. 0.99% of 340,000 active. purified delta FosB, TAMRA-CDK5 oligo fluorescence polarization; percent of positive-control signal above neutral wells. P13346. activation, % at 25 µM;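 active = mean activation above about 17%, with every replicate also reaching it, limit read from the data, passing the limit was not always enough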
Target sequence (P13346 whole entry, looked up): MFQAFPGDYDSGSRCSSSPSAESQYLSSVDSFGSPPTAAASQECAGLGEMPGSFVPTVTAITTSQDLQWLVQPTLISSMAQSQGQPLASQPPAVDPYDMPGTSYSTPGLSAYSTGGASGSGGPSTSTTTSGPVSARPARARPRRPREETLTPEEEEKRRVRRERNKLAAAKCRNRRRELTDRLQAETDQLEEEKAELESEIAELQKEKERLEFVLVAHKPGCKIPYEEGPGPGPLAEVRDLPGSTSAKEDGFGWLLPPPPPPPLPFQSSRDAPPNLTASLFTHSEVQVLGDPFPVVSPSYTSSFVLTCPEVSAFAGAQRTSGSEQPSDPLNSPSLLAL
GRIN3A LBD mod = modulates the human NR3A ligand-binding domain. NR3A LBD differential scanning fluorimetry, Tm shift; 0% = protein alone, 100% = glycine-bound protein. Tm shift relative to glycine control, % at 25 µM. 2.5% of 340,000 active. AID 1259313;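 active = melting temperature shift of at least 10% of the positive control shift, at one fixed dose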
TPT1 inh confirm = confirmation of Candida albicans TPT1 inhibitors; shares compounds with TPT1 inhibitor; recombinant caTPT1, fluorescence polarization, RNase T1 coupled; inhibition, % at 5 µM; 74% of 2,400 active;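 active = inhibition above the primary screen limit, the mean inhibition of all tested compounds plus 3 SD, cut at about 25% in these data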
RNase T1 inh = RNase T1 inhibition in TPT1 counter-screen. RNase T1 cleavage, fluorescence polarization, 1536-well. AID 2153. 83% of 2,400 active. inhibition, % at 5 µM. shares compounds with TPT1 inhibitor;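 active = inhibition above the solvent-only control well mean plus 3 SD, limit set per screening run, cut at about 23% in these data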;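 note: plate controls were DMSO wells with enzyme for no effect and wells without RNase T1 for full effect; inhibitors block cleavage so intact labeled substrate keeps polarization high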
Target sequence (P00651 whole entry, looked up): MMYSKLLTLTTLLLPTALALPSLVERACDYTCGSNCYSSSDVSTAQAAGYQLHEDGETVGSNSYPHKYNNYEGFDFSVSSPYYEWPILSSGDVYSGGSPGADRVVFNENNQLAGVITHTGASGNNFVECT
An asterisk follows results filed as active; . = no result given.

SMILES	Rpn11 inh	TPT1 inhibitor	EBNA-1 inh	ZTA counter	dFosB activator	GRIN3A LBD mod	TPT1 inh confirm	RNase T1 inh
CCOC(=O)C1=C(c2ccccc2)N=c2s/c(=C\c3ccc(O)cc3)c(=O)n2C1c1cccs1 (stereo unspecified)	.	31*	6	3	-6	8	53*	60*
COc1ccc(S(=O)(=O)NCC(=O)Nc2cccc(C)c2C)cc1OC	-1	-1	1	6	-3	-1	.	.
CC(C)N1CCc2c(sc(NC(=S)NC(=O)c3ccccc3)c2C#N)C1	.	94*	-8	-6	-16	-8	81*	86*
N#CC1=C(N)SC(N)=C(C#N)C1c1cccc(O)c1	.	100*	-10	-11	-4	4	108*	112*
O=C1CC(NC(=O)c2ccc(Cl)cc2)C(=O)N1 (stereo unspecified)	5	133*	-21	-2	-5	-1	11	21
CC(C)(C)NC(=O)NC(=O)C[n+]1ccc(Cc2ccc([N+](=O)[O-])cc2)cc1	0	0	-8	10	-1	0	.	.
Cc1cc2nc(C)n(CCCNC(=O)Nc3ccc(F)cc3)c2cc1C	3	-1	3	11	-8	-10	.	.
COc1cc(/C=C2/C(=O)NN(c3ccc(F)cc3)C2=O)cc(Cl)c1O	32	40*	-14	-13	5	-16	80*	99*
O=C1c2ccccc2S(=O)(=O)c2cc(C(=O)N3CCN(c4ccccc4)CC3)ccc21	2	-1	3	-14	-6	-3	.	.
O=[N+]([O-])c1ccc(N/N=C/c2cccc(O)c2O)cc1	17	51*	0	7	-2	35*	60*	74*
COc1ccccc1NC(=O)CCNS(=O)(=O)c1ccc2c(c1)CC(C)N2C(=O)C1CC1 (stereo unspecified)	-1	0	3	17	2	-3	.	.
O=C(O)C(c1ccccc1)N1C(=O)/C(=C\c2ccc(-c3ccccc3Cl)o2)SC1=S (stereo unspecified)	.	124*	22	24	-16	31*	128*	130*
COc1ccc(N2CCN(C(CNC(=O)C(=O)NCC(OC)OC)c3ccco3)CC2)cc1 (stereo unspecified)	-1	1	2	8	-13	0	.	.
CCN(CC)C(=O)Cn1ccc(NC(C)=O)nc1=O	2	-4	-12	0	5	-7	.	.
O=C(N/N=C/c1cc(Br)cc(Br)c1O)c1ccncc1	.	89*	-15	-2	.	-6	77*	83*
CC(C)CNC(=O)/C=C/C=C/CCCC/C=C/c1ccc2c(c1)OCO2	6	.	.	1	-6	3	.	.
CCN(CC)c1ccc(/C=C(\C#N)C(=O)NCc2ccco2)cc1	.	110*	6	3	.	.	104*	114*
CC(C)(C)NC(=O)CSc1nc(O)cc(=O)n1-c1ccccc1F	.	109*	5	-1	0	0	84*	94*
CN(C)c1ccc(/C=C2/SC(=O)N(CCN=C3NS(=O)(=O)c4ccccc43)C2=O)cc1	-25	33*	3	-14	-5	-6	28*	38*
COc1cccc(NC(=O)Cn2nc(Cc3cccnc3)c3ccccc3c2=O)c1	-4	-1	3	8	-7	-2	.	.
O=C(Nc1ccccc1)c1nc2ccccc2s1	2	-1	-9	5	-15	-24	.	.
CCN1CCS/C1=C/C=C/C1=[N+](CC)CCS1	15	25*	1	9	1	0	25*	33*
N#CC1=CN(Cc2ccccc2)C=C(/C=N/Nc2ccccc2)C1	34	25*	10	13	-16	-3	14	25*
Cc1ccc(-c2nc(CN3CCCCC3c3cccc(F)c3)c(C)o2)o1 (stereo unspecified)	28	33*	-12	-24	-10	-1	23	30*
Cc1ccc(CN2[C@@H](CC3CCCCC3)COCCS2(=O)=O)cc1	0	-3	3	18	-4	-5	.	.
SMILES	Rpn11 inh	TPT1 inhibitor	EBNA-1 inh	ZTA counter	dFosB activator	GRIN3A LBD mod	TPT1 inh confirm	RNase T1 inh
Cc1ccc(-n2nnnc2SCC(=O)N2CC(=O)Nc3ccccc32)cc1	6	28*	5	-2	-9	0	36*	46*
CCN(CC)CC(O)CN1c2ccccc2Sc2ccccc21 (stereo unspecified)	-7	1	-11	-6	-11	1	.	.
CCN1C/C(=C/c2ccc(N3CCOCC3)cc2)C(=O)/C(=C/c2ccc(N3CCOCC3)cc2)C1	.	99*	5	9	3	-1	97*	93*
CCS(=O)(=O)c1ccc(C(=O)NC2CC2)c(Cl)c1Cl	-2	1	5	2	4	-5	.	.
NCC(=O)NCC(=O)NC[C@H]1O[C@@H](n2ccc(=O)[nH]c2=O)[C@H](O)[C@@H]1O	2	.	.	.	-9	1	.	.
COc1cc(OC)cc(C(=O)N=c2sc3ccccc3n2C)c1	-28	-4	-2	-13	-18	0	.	.
CCCCOC(=O)CSc1nc(N)c(C#N)c(-c2ccc(OCC)cc2)c1C#N	5	0	8	3	12	-9	.	.
CCOc1cc(/C=C2\N=C3CCCCCN3C2=O)ccc1O	.	43*	-10	8	-5	-1	58*	60*
O=C(O)c1cnn2c(C(F)(F)F)cc(-c3ccco3)nc12	-5	0	6	1	-7	0	.	.
CCOC(=O)c1c(/N=C/N(C)C)sc(/C=N/Nc2ccccc2)c1-c1ccc(Cl)cc1	43*	40*	-3	1	-11	0	29*	43*
CC(=O)NC1=NC(=O)/C(=C/c2cc(C)n(-c3ccc(NC(C)=O)cc3)c2C)S1	.	68*	-16	-6	-10	0	102*	109*
CCOC(=O)Oc1c(OC)cc(C(=O)O[C@@H]2C[C@@H]3CN4CCc5c([nH]c6cc(OC)ccc56)[C@H]4C[C@@H]3[C@H](C(=O)OC)[C@H]2OC)cc1OC	40	45*	-10	-6	29*	-9	42*	53*
COC(=O)c1ccc(Oc2nc(Nc3ccccc3)nc(N(C)C)n2)cc1	0	2	11	7	-7	2	.	.
Cc1ccc(-c2csc(NC(=O)C[n+]3cc(-c4ccccc4)n4c3CCC4)n2)cc1	6	-2	-10	25	.	-5	.	.
CCOC(=O)c1sc(N)c(C#N)c1COC(=O)CNC(=O)c1cc(OC)c(OC)c(OC)c1	.	79*	-4	-2	-5	-3	92*	103*

Compound activity (PubChem)
